biological target: T1, EcR (Drosophila melanogaster, UniProt P34021 251-348); experiment: FP; 33 mM phosphate pH 7.0, 90 mM NaCl, 0.01% Tween 20, 0.1 mM DTT, 0.5% agarose; room temperature; conditions: tags: N-GST (pGEX-6P-1, kept); dsDNA, one strand shown
T1 sequence: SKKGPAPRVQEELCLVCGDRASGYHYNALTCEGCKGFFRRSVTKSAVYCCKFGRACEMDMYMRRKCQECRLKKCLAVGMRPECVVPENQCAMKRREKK

Sequence	binding signal	Kd [nM]
GACTGACCCCTAC	2.46 Kd / Kd of best base at the position	
GAATAACCCCTAC	3.47 Kd / Kd of best base at the position	
GCATGACCCCTAC	2.1 Kd / Kd of best base at the position	
GAATGACCCCTAC		~23.7
GAATGACGCCTAC	19.5 Kd / Kd of best base at the position	
GAATGAGCCCTAC	12.7 Kd / Kd of best base at the position	
GAATGACCCCTAA	1.25 Kd / Kd of best base at the position	
GTATGACCCCTAC	1.76 Kd / Kd of best base at the position	
GATTGACCCCTAC	1.87 Kd / Kd of best base at the position	
GAATGCCCCCTAC	3.38 Kd / Kd of best base at the position	
GAATGGCCCCTAC	5.84 Kd / Kd of best base at the position	
GAATGACCCTTAC	1.59 Kd / Kd of best base at the position	
GAATGACCCCTAT	1.25 Kd / Kd of best base at the position	
CAATGACCCCTAC	1.8 Kd / Kd of best base at the position	
GAATGACCCCAAC	1.46 Kd / Kd of best base at the position	
GAATGACCGCTAC	2.37 Kd / Kd of best base at the position	
GAATGACCACTAC	5.04 Kd / Kd of best base at the position	
GAATGACCCCTAG	1.29 Kd / Kd of best base at the position	
GAATGACCCCGAC	1.46 Kd / Kd of best base at the position	
GAATCACCCCTAC	9.57 Kd / Kd of best base at the position	

Sequence	binding signal	Kd [nM]
GAATGTCCCCTAC	6.26 Kd / Kd of best base at the position	
GAATGACCCGTAC	2.06 Kd / Kd of best base at the position	
GAATGACCTCTAC	1.03 Kd / Kd of best base at the position	
GAATGACCCCTGC	1.47 Kd / Kd of best base at the position	
GAGTGACCCCTAC	1.99 Kd / Kd of best base at the position	
GAATGACCCCCAC	1.69 Kd / Kd of best base at the position	
GAATGAACCCTAC	1.84 Kd / Kd of best base at the position	
GAATGACCCATAC	2.6 Kd / Kd of best base at the position	
GGATGACCCCTAC	1.78 Kd / Kd of best base at the position	
GAAGGACCCCTAC	10 Kd / Kd of best base at the position	
GAATGACACCTAC	4.55 Kd / Kd of best base at the position	
GAATTACCCCTAC	11.6 Kd / Kd of best base at the position	
GAATGATCCCTAC	9.3 Kd / Kd of best base at the position	
GAATGACCCCTCC	1.29 Kd / Kd of best base at the position	
GAACGACCCCTAC	3.06 Kd / Kd of best base at the position	
GAAAGACCCCTAC	8.21 Kd / Kd of best base at the position	
GAATGACCCCTTC	1.34 Kd / Kd of best base at the position	
GAATGACTCCTAC	7.37 Kd / Kd of best base at the position	
TAATGACCCCTAC	1.83 Kd / Kd of best base at the position	
